Out of some 5,500 compounds screened, about 2,000 (36%) were called active. Not shown: some 18% with an inconclusive outcome. Cut-off read from the data, not from the text of the source: active = normalized growth mostly below about 0.91 (no sharp cut-off); inconclusive = no clear call, values can overlap the other calls; inactive = mostly above about 0.92. This is one part of the list.
Assay: chemical genetic growth profiling, strain panel (AID 1159580);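 note: tested at 20 µM; growth read once vehicle control cultures reached saturation at 30 °C; 1 = growth at the plate median or of vehicle wells; lower values mean less growth of the strain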
Details: growth OD

Measured: normalized growth

Clc1ccc(COC(Cn2ccnc2)c2ccc(Cl)cc2Cl)c(Cl)c1 (configuration not stated)
active: S. cerevisiae deletion strains, locus YJR075W, strain HOC1, active compounds read low 0.0654 | S. cerevisiae deletion strains, locus YKL009W, strain mrt4, active compounds read low 0.0991 | S. cerevisiae deletion strains, locus YKL068W, active compounds read low 0.0685 | S. cerevisiae deletion strains, locus YKL085W, strain MDH1 (second series), active compounds read low 0.0665 | S. cerevisiae deletion strains, locus YKL085W, strain MDH1, active compounds read low 0.0665 | S. cerevisiae deletion strains, locus YKL160W, strain elf1, active compounds read low 0.0826 | S. cerevisiae deletion strains, locus YKL190W, strain CNB1, active compounds read low 0.046 | S. cerevisiae deletion strains, locus YKR001C, strain vps1, active compounds read low 0.0634 | S. cerevisiae deletion strains, locus YKR026C, strain gcn3, active compounds read low 0.0698 | S. cerevisiae deletion strains, locus YKR091W, strain srl3, active compounds read low 0.0616 | S. cerevisiae deletion strains, locus YLL001W, strain dnm1, active compounds read low 0.0638 | S. cerevisiae deletion strains, locus YLL026W, active compounds read low 0.0593 | S. cerevisiae deletion strains, locus YLL041C, strain sdh2, active compounds read low 0.0595 | S. cerevisiae deletion strains, locus YLR027C, strain aat2, active compounds read low 0.0575 | S. cerevisiae deletion strains, locus YLR039C, strain RIC1, active compounds read low 0.0754 | S. cerevisiae deletion strains, locus YLR058C, strain SHM2, active compounds read low 0.0389 | S. cerevisiae deletion strains, locus YLR102C, strain apc9, active compounds read low 0.0667 | S. cerevisiae deletion strains, locus YLR113W, strain HOG1, active compounds read low 0.128 | S. cerevisiae deletion strains, locus YLR221C, strain rsa3, active compounds read low 0.0643 | S. cerevisiae deletion strains, locus YLR258W, strain gsy2, active compounds read low 0.0636 | S. cerevisiae deletion strains, locus YLR262C, strain YPT6 (second series), active compounds read low 0.0835 | S. cerevisiae deletion strains, locus YLR262C, strain YPT6, active compounds read low 0.0925 | S. cerevisiae deletion strains, locus YLR268W, strain sec22, active compounds read low 0.0664 | S. cerevisiae deletion strains, locus YLR320W, strain mms22, active compounds read low 0.087 | S. cerevisiae deletion strains, locus YLR330W, strain CHS5, active compounds read low 0.0522 | S. cerevisiae deletion strains, locus YLR342W, strain FKS1 (second series), active compounds read low 0.0607 | S. cerevisiae deletion strains, locus YLR342W, strain FKS1, active compounds read low 0.0655 | S. cerevisiae deletion strains, locus YLR357W, strain rsc2, active compounds read low 0.124 | S. cerevisiae deletion strains, locus YLR370C, strain arc18, active compounds read low 0.064 | S. cerevisiae deletion strains, locus YLR371W, strain rom2, active compounds read low 0.0643 | S. cerevisiae deletion strains, locus YLR384C, strain iki3, active compounds read low 0.0632 | S. cerevisiae deletion strains, locus YLR418C, strain cdc73, active compounds read low 0.104 | S. cerevisiae deletion strains, locus YML016C, strain PPZ1, active compounds read low 0.0516 | S. cerevisiae deletion strains, locus YML032C, strain rad52, active compounds read low 0.0665 | S. cerevisiae deletion strains, locus YML120C, strain ndi1, active compounds read low 0.0587 | S. cerevisiae deletion strains, locus YML124C, strain tub3, active compounds read low 0.058 | S. cerevisiae deletion strains, locus YMR058W, strain fet3, active compounds read low 0.0613 | S. cerevisiae deletion strains, locus YMR078C, strain ctf18, active compounds read low 0.0692 | S. cerevisiae deletion strains, locus YMR125W, strain sto1, active compounds read low 0.0759 | S. cerevisiae deletion strains, locus YMR129W, active compounds read low 0.0593 | S. cerevisiae deletion strains, locus YMR205C, strain PFK2, active compounds read low 0.0878 | S. cerevisiae deletion strains, locus YMR223W, strain ubp8, active compounds read low 0.0663 | S. cerevisiae deletion strains, locus YMR231W, strain pep5, active compounds read low 0.171 | S. cerevisiae deletion strains, locus YMR263W, strain SAP30, active compounds read low 0.062 | S. cerevisiae deletion strains, locus YMR307W, strain GAS1, active compounds read low 0.107 | S. cerevisiae deletion strains, locus YNL067W, strain RPL9B, active compounds read low 0.0502 | S. cerevisiae deletion strains, locus YNL071W, strain lat1, active compounds read low 0.0615 | S. cerevisiae deletion strains, locus YNL128W, strain TEP1, active compounds read low 0.0612 | S. cerevisiae deletion strains, locus YNL153C, strain GIM3, active compounds read low 0.0486 | S. cerevisiae deletion strains, locus YNL183C, strain NPR1, active compounds read low 0.00703 | S. cerevisiae deletion strains, locus YNL209W, strain ssb2, active compounds read low 0.0642 | S. cerevisiae deletion strains, locus YNL233W, strain BNI4, active compounds read low 0.0542 | S. cerevisiae deletion strains, locus YNL248C, strain rpa49, active compounds read low 0.0801 | S. cerevisiae deletion strains, locus YNL250W, strain rad50, active compounds read low 0.0712 | S. cerevisiae deletion strains, locus YNL271C, strain bni1, active compounds read low 0.0673 | S. cerevisiae deletion strains, locus YNL298W, strain CLA4, active compounds read low 0.0653 | S. cerevisiae deletion strains, locus YNL307C, strain MCK1, active compounds read low 0.0672 | S. cerevisiae deletion strains, locus YNL322C, strain KRE1 (second series), active compounds read low 0.0752 | S. cerevisiae deletion strains, locus YNL322C, strain KRE1, active compounds read low 0.0472 | S. cerevisiae deletion strains, locus YNR049C, strain mso1, active compounds read low 0.0611 | S. cerevisiae deletion strains, locus YNR052C, strain pop2, active compounds read low 0.0593 | S. cerevisiae deletion strains, locus YOL006C, strain TOP1, active compounds read low 0.0836 | S. cerevisiae deletion strains, locus YOL012C, strain htz1 0.185 | S. cerevisiae deletion strains, locus YOL147C, strain pex11, active compounds read low 0.059 | S. cerevisiae deletion strains, locus YOR001W, strain rrp6, active compounds read low 0.0687 | S. cerevisiae deletion strains, locus YOR061W, strain CKA2, active compounds read low 0.0316 | S. cerevisiae deletion strains, locus YOR069W, strain VPS5, active compounds read low 0.052 | S. cerevisiae deletion strains, locus YOR070C, strain gyp1, active compounds read low 0.061 | S. cerevisiae deletion strains, locus YOR080W, strain dia2, active compounds read low 0.0651 | S. cerevisiae deletion strains, locus YOR083W, strain WHI5, active compounds read low 0.0643 | S. cerevisiae deletion strains, locus YOR106W, strain vam3, active compounds read low 0.0643 | S. cerevisiae deletion strains, locus YOR136W, strain idh2, active compounds read low 0.0723 | S. cerevisiae deletion strains, locus YOR144C, strain elg1, active compounds read low 0.0556 | S. cerevisiae deletion strains, locus YOR184W, strain ser1, active compounds read low 0.0771 | S. cerevisiae deletion strains, locus YOR231W, strain MKK1, active compounds read low 0.112 | S. cerevisiae deletion strains, locus YOR265W, strain rbl2, active compounds read low 0.0604 | S. cerevisiae deletion strains, locus YOR270C, strain vph1, active compounds read low 0.0973 | S. cerevisiae deletion strains, locus YOR290C, strain snf2, active compounds read low 0.0739 | S. cerevisiae deletion strains, locus YOR316C, strain cot1, active compounds read low 0.0648 | S. cerevisiae deletion strains, locus YPL051W, strain arl3, active compounds read low 0.0665 | S. cerevisiae deletion strains, locus YPL055C, strain LGE1, active compounds read low 0.0731 | S. cerevisiae deletion strains, locus YPL078C, strain atp4, active compounds read low 0.0694 | S. cerevisiae deletion strains, locus YPL106C, strain sse1, active compounds read low 0.128 | S. cerevisiae deletion strains, locus YPL240C, strain hsp82, active compounds read low 0.0639 | S. cerevisiae deletion strains, locus YPL241C, strain CIN2, active compounds read low 0.0503 | S. cerevisiae deletion strains, locus YPL256C, strain CLN2, active compounds read low 0.129 | S. cerevisiae deletion strains, locus YPR119W, strain clb2, active compounds read low 0.0606 | S. cerevisiae deletion strains, locus YPR141C, strain kar3, active compounds read low 0.0743 | S. cerevisiae deletion strains, locus YPR163C, strain tif3, active compounds read low 0.079 | S. cerevisiae deletion strains, locus YPR167C, strain met16, active compounds read low 0.0606 | S. cerevisiae deletion strains, strain wtn01, active compounds read low 0.0603 | S. cerevisiae strains, strain wild type, active compounds read low 0.0493

Source: PubChem BioAssay AID1159580 (chemical genetic matrix, 2015)
